Screening results from PubChem.
Peg3 promoter – Peg3 promoter-driven luciferase inhibitors, primary screen, cell-based, HeLa, luciferase luminescence. HeLa PEG-Prom luciferase reporter, overnight. 360,000 compounds, 1.7% hits. inhibition, % at 20 µM;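 active = inhibition of at least 50% at 20 µM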
PAX8 reporter – inhibitors of PAX8-driven TPO luciferase reporter, primary screen, RMG-I cells, single concentration; SteadyGlo, 24 h; inhibition, % at 12.6 µM; 360,000 compounds, 1.2% hits;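 active = mean replicate inhibition at least 60% with every replicate also reaching 60%; inconclusive = only one of the two criteria is met; inactive = mean below 60% and not all replicates reaching 60%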;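 also: luciferase light reporting Pax8 driven TPO promoter activity; plate controls were median of neutral control wells for no effect and mitoxantrone controls for full effect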
Shn3 inh set2 – reduction of Shn3 3'UTR firefly luciferase signal, primary screen, Schnurri-3 inhibitor project, cell-based, Clone20 osteoblasts, set 2; inhibition, % at 12.5 µM; Clone20 osteoblast Shn3 3'UTR firefly luciferase, 24 h; 360,000 compounds, 0.52% hits; AID 588674, 2011;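 active = mean inhibition of at least 75% with every replicate also reaching 75%; inconclusive = mean inhibition at least 75% but some replicate below; inactive = mean inhibition below 75%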;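 also: 0% = median of neutral control wells and 100% = pilot-screen positive control compound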
ABHD5 PLIN5 PPI – ABHD5-PLIN5 interaction inhibitors, primary screen, cell lysate, split luciferase complementation, luminescence; Split G. princeps luciferase complementation, 4 h; inhibition, % at 4 µM; Perilipin-5 (Homo sapiens) + 1-acylglycerol-3-phosphate O-acyltransferase ABHD5 (Homo …; 360,000 compounds, 0.78% hits;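 active = inhibition above the mean inhibition across every tested compound plus 3 SD, cut at about 22% in these data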;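 also: 0% = DMSO only wells and the 100% control is not disclosed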
TRPM1 prom inh – inhibitors of MITF-dependent TRPM1 promoter reporter, primary screen, cell-based, SK-MEL-5, single point, luciferase. SK-MEL-5 TRPM1 promoter luciferase, 24 h. inhibition, % at 12.5 µM. 330,000 compounds, 0.83% hits;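 active = mean inhibition across replicates of 60% or more, whatever share of single replicates reaches that level; inconclusive = some that reach 60%, reason not given; inactive = mean inhibition across replicates below 60%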
EWS-Fli block – EWS/Fli-driven NR0B1 reporter inhibitors, primary screen, A673 cells, NR0B1 luciferase, luminescence, MLPCN library | viability-normalised | inhibition, % at 12.6 µM | 350,000 compounds, 0.67% hits;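 active = mean inhibition of at least 50% after viability correction, with every replicate also passing that limit; inconclusive = mean reaches 50% but only one of two replicates passes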;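 also: firefly luciferase signal divided by Alamar Blue viability fluorescence both relative to DMSO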
* = called active by the depositor; ? = inconclusive; . = not tested or not shown; ! = a repeat was not active. Compounds with a hit are over-represented: about 3% of the library has one in this group of screens.

SMILES	Peg3 promoter	PAX8 reporter	Shn3 inh set2	ABHD5 PLIN5 PPI	TRPM1 prom inh	EWS-Fli block
Cc1ccc(/C=C/C(O)=C2/C(=O)N(C)C3(C)CC2c2ccccc2O3)cc1 (stereo not given)	39	44	-8	22*	11	.
CCCc1cn(CC[C@H]2CC[C@@H](NC(=O)C3CCCCC3)[C@@H](CO)O2)nn1	.	-13	.	.	.	1
O=[N+]([O-])c1c(NCCCO)cc(Sc2nc3ccccc3s2)c2nonc12	101*	.	90*	58*	70*	.
COc1ccc(-c2cn(CC[C@@H]3CC[C@H](NC(=O)Cc4ccccn4)[C@@H](CO)O3)nn2)cc1	.	78*!	.	3	.	-7
COc1cccc(NC(=O)C[C@@H]2CC[C@H]3[C@@H](COc4ccc(NC(=O)c5ccccc5F)cc4C(=O)N3C)O2)c1	.	12	.	.	.	1
COc1ccc(C(C(=O)Nc2c(C)cccc2C)n2c(=O)c(-c3ccccc3)nc3ccccc32)cc1 (stereo not given)	.	28	.	-4	.	-10
CC(C)CC(=O)NC(c1cccs1)c1ccc2cccnc2c1O (stereo not given)	31	.	89*	0	?	.
C[C@@H]1CN([C@H](C)CO)C(=O)c2cc(NC(=O)Nc3ccc4c(c3)OCO4)ccc2O[C@@H](C)CCCCO[C@H]1CN(C)Cc1ccc(C(F)(F)F)cc1	.	85*	.	.	.	66*
CCOC(=O)c1nc(S(C)(=O)=O)ncc1N1CCOCC1	6	.	-10	14	8	.
Cc1ccc(C)c(OCC(O)CN2CCN(CCN3C(=O)c4cccc5cccc(c45)C3=O)CC2)c1 (stereo not given)	89*	13	16	18	-7	19
C[C@H]1CN([C@@H](C)CO)S(=O)(=O)c2ccc(C#Cc3ccccc3F)cc2O[C@@H]1CN(C)CC1CCOCC1	.	90*	.	.	.	-3
COc1ccc(C(=O)Nc2cccc(/C=C/c3nc4ccccc4c(=O)[nH]3)c2)cc1	28	64*	-59	5	32	8
COCCOC(=O)N1C(=O)[C@@]2(c3cc(C#CC4=CCCCC4)ccc31)[C@H](c1ccccc1OCCO)N1[C@H](c3ccccc3)[C@H](c3ccccc3)OC(=O)[C@H]1[C@@H]2C(=O)NC[C@H](O)c1ccccc1	.	51	.	.	.	5
C[C@@H]1CN([C@@H](C)CO)C(=O)Cc2cc(NC(=O)C3CC3)ccc2O[C@@H]1CN(C)S(=O)(=O)c1ccc(F)cc1	.	.	.	.	.	-6
COc1ccc2c3c([nH]c2c1)[C@@H](CO)N(C(=O)CN(C)C)CC31CCN(Cc2ccccc2Cl)CC1	.	-16	.	.	.	15
COc1ccc(-n2c(C)cc(C(=O)CCl)c2C)cc1	101*	1	57	11	95*	61*
C[C@@H]1CCCCO[C@@H](CN(C)Cc2ccc(C(F)(F)F)cc2)[C@H](C)CN([C@@H](C)CO)C(=O)c2cc(NC(=O)Nc3ccc4c(c3)OCO4)ccc2O1	.	72*	.	.	.	-3
COc1ccc2c3c([nH]c2c1)[C@@H](CO)N(S(=O)(=O)c1cn(C)cn1)CC31CCN(Cc2ccccc2Cl)CC1	.	.	.	.	.	5
C[C@@H]1CN([C@@H](C)CO)C(=O)c2c(c3ccccc3n2C)-c2ccccc2CO[C@H]1CN(C)Cc1ccc(C(=O)O)cc1	.	.	.	.	.	-4
CCNC(=O)C[C@H]1CC[C@H]2[C@H](COc3ccc(NC(=O)c4ccccc4)cc3C(=O)N2C)O1	.	-18	.	.	.	-8
Cc1ccc(/C=C/C(=O)c2ccccc2O)cc1	-208	-156	-14	21	-37	-91
CCC(=O)NC(c1ccc(C)cc1)c1cc(Cl)c2cccnc2c1O (stereo not given)	49	.	79	-9	4	.
COc1cccc(/C=N/NC(=O)c2cc3cc([N+](=O)[O-])ccc3s2)c1O	84*	33	91*	0	77*	21
COc1ccc(NC(=O)N(C)C[C@@H]2Oc3c(NS(=O)(=O)c4ccccc4)cccc3C(=O)N([C@H](C)CO)C[C@H]2C)cc1	.	-31	.	.	.	0
CN1C(=O)c2ccccc2Sc2ccc(NC(=O)N3CCCC3)cc21	23	.	-8	9	7	.
